# Experimental data from PubChem BioAssay (EPA / NIEHS).
# Results filed as inconclusive are left out. Calls of active or inactive are those of the source. How the source made its calls, unless noted: active means hit-call score of the fitted dose curve at least 0.9, where 1 is the maximum; inactive means score below 0.9.
# Key:
# [1] = target: human CYP1A2, CYP1A2 (gene 1544) (UniProt P05177); assay: NVS_ADME_hCYP1A2: NovaScreen (NVS) CYP450-related Enzyme Activity (ADME) Assay for human CYP1A2 (AID 2283102; active means hit-call score of the fitted dose curve at least 0.9, where 1 is the maximum;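 further: potency for inhibition since loss of fluorescence marks reduced CYP1A2 activity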)
# Procedure, shortened: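 rec. hCYP1A2 (insect cells), cell-free; fluorogenic substrate; 0.5 h; FI read. Baseline = acetonitrile; signal loss = inhibition. 10 uM duplicate primary → conc. series for actives.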
# [2] = target: human CYP2C9, CYP2C9 (gene 1559) (UniProt P11712); assay: NVS_ADME_hCYP2C9: NovaScreen (NVS) CYP450-related Enzyme Activity (ADME) Assay for human CYP2C9 (AID 2283108; active means hit-call score of the fitted dose curve at least 0.9, where 1 is the maximum)
# Procedure, shortened: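 Cell-free assay of recombinant human CYP2C9 produced in Sf9 cells, with enzyme activity read by fluorescence intensity 0.75 h after compound addition. Loss of signal versus an acetonitrile negative control indicates inhibition. Primary screen used 10 uM in duplicate; actives were retested in concentration series.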
# [3] = target: Cytochrome P450 2C19 (Homo sapiens) (UniProt P33261); assay: NVS_ADME_hCYP2C19: NovaScreen (NVS) CYP450-related Enzyme Activity (ADME) Assay for human CYP2C19 (AID 2283113; active means hit-call score of the fitted dose curve at least 0.9, where 1 is the maximum;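 on AC50: potency for inhibition seen as loss of fluorescent signal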)
# Procedure, shortened: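 Fluorescence intensity was measured 1 hour after chemicals were added to insect-cell-derived recombinant CYP2C19 with fluorogenic substrate. Decreased signal versus acetonitrile control was taken as reduced enzyme activity; initial testing used 10 uM in duplicate.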
# [4] = target: rat CYP2A1, Cyp2a1 (gene 24894) (UniProt P11711); assay: NVS_ADME_rCYP2A1: NovaScreen (NVS) CYP450-related Enzyme Activity (ADME) Assay for rat CYP2A1 (AID 2283114)
# Procedure, shortened: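 Recombinant rat CYP2A1, cell-free, fluorogenic substrate turnover read by fluorescence intensity 0.75 h after dosing. Primary screen at 10 uM in duplicate; actives rerun as concentration-response up to 20 uM; loss of signal versus acetonitrile control.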
# [5] = read-out: Monocyte Chemoattractant Protein-1 (MCP1), CCL2 (gene 6347); assay: BSK_SAg_MCP1: BioMAP Diversity Plus: SAg Assay for Monocyte Chemoattractant Protein-1 (MCP1) Biomarker Activity (AID 2283090); conditions: primary human HUVEC with PBMC; actives raise or lower the signal
# Procedure, shortened: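 MCP-1 levels in the endothelial–PBMC SAg co-culture were quantified by ELISA at 24 h post-dosing; both increases and decreases versus DMSO scored. Cytotoxicity monitored by SRB total protein in parallel cultures.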
# [6] = read-out: E-selectin (Homo sapiens) (UniProt P16581); assay: BSK_SAg_Eselectin: BioMAP Diversity Plus: SAg Assay for Eselectin Biomarker Activity (AID 2283091); conditions: primary human HUVEC with PBMC; actives raise or lower the signal
# Procedure, shortened: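 Co-culture: HUVEC + PBMC. Dose compound; 24 h. ELISA for E-selectin. Bidirectional fit vs DMSO.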
# [7] = read-out: Monokine induced gamma interferon (MIG), CXCL9 (gene 4283); assay: BSK_SAg_MIG: BioMAP Diversity Plus: SAg Assay for Monokine induced gamma interferon (MIG) Biomarker Activity (AID 2283092); conditions: primary human HUVEC with PBMC; actives raise or lower the signal
# Procedure, shortened: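 HUVEC plus human PBMC co-culture, chemicals dosed and MIG (CXCL9) quantified by ELISA at 24 h. Bidirectional curve fitting against DMSO as negative control and baseline, so both gain and loss of signal count as activity.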
# [8] = BSK_SAg_PBMCCytotoxicity: PBMC Cytotoxicity Assessment in the BioMAP Diversity Plus: SAg Assay (AID 2283093); conditions: primary human HUVEC with PBMC;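 further: PBMC viability measured as Alamar Blue reduction fluorescence at 546/580 nm; fitted both ways against DMSO so a hit may be loss or gain of signal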;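 on AC50: PBMC superantigen activated with SEB plus TSST-1 one hour after compound addition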
# Procedure, shortened: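 Human umbilical vein endothelial cells co-cultured with PBMC; PBMC (75,000/well) pre-treated with compound 1 h, then activated with SEB and TSST-1 (20 ng/mL final each) for 90 h. Alamar Blue added 6 h, fluorescence 546/580 nm; bidirectional fit versus DMSO.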
# [9] = read-out: Interleukin-8 (IL8), CXCL8 (gene 3576); assay: BSK_SAg_IL8: BioMAP Diversity Plus: SAg Assay for Interleukin-8 (IL8) Biomarker Activity (AID 2283094); conditions: primary human HUVEC with PBMC; actives raise or lower the signal
# Procedure, shortened: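 Human umbilical vein endothelial cells co-cultured with PBMC, stimulated with superantigen; IL-8 measured by ELISA 24 h after chemical dosing. Bidirectional fitting versus DMSO; SRB staining in parallel cultures tracks cytotoxicity.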
# [10] = BSK_SAg_Proliferation: Cell Proliferation Assessment in the BioMAP Diversity Plus: SAg Assay (AID 2283095); conditions: primary human HUVEC with PBMC
# Procedure, shortened: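 Human umbilical vein endothelial cells co-cultured with PBMC; sulforhodamine B total-protein staining (0.1% SRB after 10% TCA fixation, absorbance 560 nm) at 96 h in sub-confluent culture. Fitted bidirectionally against DMSO.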
# [11] = BSK_SAg_SRB: Viability Assessment in the BioMAP Diversity Plus: SAg Assay (AID 2283096); conditions: primary human HUVEC with PBMC;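 further: cells read one day after compound addition; hits may be either gain or loss of signal compared with DMSO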
# Procedure, shortened: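 Endothelial/PBMC primary human co-culture; compound 24 h; fix 10% TCA, stain 0.1% SRB, A560; protein content as cytotoxicity proxy; bidirectional curve fit, DMSO = baseline.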
# [12] = target: human CYP2B6, CYP2B6 (gene 1555) (UniProt P20813); assay: NVS_ADME_hCYP2B6: NovaScreen (NVS) CYP450-related Enzyme Activity (ADME) Assay for human CYP2B6 (AID 2283101; active means hit-call score of the fitted dose curve at least 0.9, where 1 is the maximum)
# Procedure, shortened: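 Recombinant human CYP2B6 with fluorogenic substrate, read by fluorescence intensity 1 h after dosing. Primary screen in duplicate at 10 uM, actives followed in concentration series; signal loss relative to acetonitrile control.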
# [13] = target: human CYP1A1, CYP1A1 (gene 1543) (UniProt P04798); assay: NVS_ADME_hCYP1A1: NovaScreen (NVS) CYP450-related Enzyme Activity (ADME) Assay for human CYP1A1 (AID 2283100; active means hit-call score of the fitted dose curve at least 0.9, where 1 is the maximum)
# Procedure, shortened: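 Recombinant hCYP1A1 + fluorogenic substrate, cell-free; 1 h; fluorescence read. Single-point 10 uM (duplicate) → concentration series, max 20 uM. Acetonitrile negative control.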
# [14] = target: Cytochrome P450 3A4 (Homo sapiens) (UniProt P08684); assay: NVS_ADME_hCYP3A4: NovaScreen (NVS) CYP450-related Enzyme Activity (ADME) Assay for human CYP3A4 (AID 2283110; active means hit-call score of the fitted dose curve at least 0.9, where 1 is the maximum)
# Procedure, shortened: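 Cell-free assay using insect-cell-expressed human CYP3A4 with a fluorogenic substrate; fluorescence intensity was read 0.33 hour after dosing. Loss of signal relative to acetonitrile vehicle indicated inhibition. Primary single-concentration screen at 10 uM, in duplicate, then concentration series.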
# [15] = target: human CYP2A6, CYP2A6 (gene 1548) (UniProt P11509); assay: NVS_ADME_hCYP2A6: NovaScreen (NVS) CYP450-related Enzyme Activity (ADME) Assay for human CYP2A6 (AID 2283099; active means hit-call score of the fitted dose curve at least 0.9, where 1 is the maximum)
# Procedure, shortened: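 Fluorescent substrate turnover by recombinant CYP2A6 (insect cell source), 0.5 h read. Screen: 10 uM, duplicate; threshold hits (e.g. 30% inhibition) → singleton concentration-response, top 20 uM. Positive and negative controls on every plate.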
# [16] = target: human CYP2J2, CYP2J2 (gene 1573) (UniProt P51589); assay: NVS_ADME_hCYP2J2: NovaScreen (NVS) CYP450-related Enzyme Activity (ADME) Assay for human CYP2J2 (AID 2283106; active means hit-call score of the fitted dose curve at least 0.9, where 1 is the maximum)
# Procedure, shortened: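 Cell-free assay of recombinant CYP2J2 with a fluorogenic substrate, read 1 h after dosing; loss of signal versus acetonitrile. Primary screen at 10 uM in duplicate, then concentration-response up to 20 uM for chemicals passing threshold (e.g., 30% inhibition).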
# [17] = target: rat CYP1A2, Cyp1a2 (gene 24297) (UniProt P04799); assay: NVS_ADME_rCYP1A2: NovaScreen (NVS) CYP450-related Enzyme Activity (ADME) Assay for rat CYP1A2 (AID 2283115; active means hit-call score of the fitted dose curve at least 0.9, where 1 is the maximum)
# Procedure, shortened: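 Cell-free recombinant rat enzyme with fluorogenic substrate, read by fluorescence intensity 1 hour after dosing. Loss of signal versus acetonitrile negative control; primary screen at 10 uM in duplicate, actives followed in concentration series.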
# [18] = target: human CYP19A1, CYP19A1 (gene 1588) (UniProt P11511); assay: NVS_ADME_hCYP19A1: NovaScreen (NVS) CYP450-related Enzyme Activity (ADME) Assay for human CYP19A1 (AID 2283098; active means hit-call score of the fitted dose curve at least 0.9, where 1 is the maximum;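 further: potency for inhibitors seen as loss of fluorescent enzyme signal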)
# Procedure, shortened: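 Cell-free enzyme assay with recombinant protein and a specific fluorogenic substrate, read by fluorescence intensity 0.5 h after dosing. Primary screen ran in duplicate at 10 uM; actives were retested in concentration series. Loss of signal versus acetonitrile baseline.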
# [19] = target: human CYP4F12, CYP4F12 (gene 66002) (UniProt Q9HCS2); assay: NVS_ADME_hCYP4F12: NovaScreen (NVS) CYP450-related Enzyme Activity (ADME) Assay for human CYP4F12 (AID 2283111; active means hit-call score of the fitted dose curve at least 0.9, where 1 is the maximum)
# Procedure, shortened: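 Cell-free fluorescence assay of recombinant human CYP4F12 activity on a specific substrate, read 0.5 h after dosing. Primary screen in duplicate at 10 uM, then concentration series for actives; loss of signal fitted against acetonitrile negative control.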
# human CYP1A1, CYP1A1 (gene 1543), sequence (P04798 whole entry, looked up): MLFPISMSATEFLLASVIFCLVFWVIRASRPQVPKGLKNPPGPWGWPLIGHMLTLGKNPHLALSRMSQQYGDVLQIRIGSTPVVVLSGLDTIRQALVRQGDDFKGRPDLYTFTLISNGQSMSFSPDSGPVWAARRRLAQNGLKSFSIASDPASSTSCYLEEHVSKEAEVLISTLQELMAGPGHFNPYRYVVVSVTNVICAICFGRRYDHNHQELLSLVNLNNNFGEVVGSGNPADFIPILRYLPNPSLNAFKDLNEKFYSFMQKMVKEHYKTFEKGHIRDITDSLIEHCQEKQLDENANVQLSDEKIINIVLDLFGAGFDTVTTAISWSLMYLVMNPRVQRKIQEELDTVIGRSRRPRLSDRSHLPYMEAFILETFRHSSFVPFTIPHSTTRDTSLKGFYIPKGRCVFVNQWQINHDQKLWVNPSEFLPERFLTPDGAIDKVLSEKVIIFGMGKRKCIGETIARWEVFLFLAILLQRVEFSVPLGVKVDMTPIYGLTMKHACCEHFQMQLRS
# E-selectin (Homo sapiens), sequence (P16581 whole entry, looked up): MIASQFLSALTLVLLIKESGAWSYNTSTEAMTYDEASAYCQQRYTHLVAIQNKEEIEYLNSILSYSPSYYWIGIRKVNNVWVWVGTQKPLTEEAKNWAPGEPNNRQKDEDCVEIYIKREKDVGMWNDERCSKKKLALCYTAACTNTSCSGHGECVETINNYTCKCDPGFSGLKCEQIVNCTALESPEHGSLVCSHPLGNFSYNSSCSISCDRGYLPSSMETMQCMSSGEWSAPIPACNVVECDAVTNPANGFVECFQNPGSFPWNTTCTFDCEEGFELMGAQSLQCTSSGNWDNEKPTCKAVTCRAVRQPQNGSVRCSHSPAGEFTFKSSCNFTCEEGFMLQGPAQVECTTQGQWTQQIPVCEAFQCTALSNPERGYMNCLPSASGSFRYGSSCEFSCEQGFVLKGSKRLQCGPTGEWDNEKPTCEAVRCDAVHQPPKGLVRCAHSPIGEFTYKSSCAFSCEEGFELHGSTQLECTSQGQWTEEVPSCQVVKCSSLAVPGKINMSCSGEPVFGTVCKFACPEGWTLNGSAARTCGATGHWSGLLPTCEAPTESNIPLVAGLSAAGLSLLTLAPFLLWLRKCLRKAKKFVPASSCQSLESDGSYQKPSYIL
# Cytochrome P450 3A4 (Homo sapiens), sequence (P08684 whole entry, looked up): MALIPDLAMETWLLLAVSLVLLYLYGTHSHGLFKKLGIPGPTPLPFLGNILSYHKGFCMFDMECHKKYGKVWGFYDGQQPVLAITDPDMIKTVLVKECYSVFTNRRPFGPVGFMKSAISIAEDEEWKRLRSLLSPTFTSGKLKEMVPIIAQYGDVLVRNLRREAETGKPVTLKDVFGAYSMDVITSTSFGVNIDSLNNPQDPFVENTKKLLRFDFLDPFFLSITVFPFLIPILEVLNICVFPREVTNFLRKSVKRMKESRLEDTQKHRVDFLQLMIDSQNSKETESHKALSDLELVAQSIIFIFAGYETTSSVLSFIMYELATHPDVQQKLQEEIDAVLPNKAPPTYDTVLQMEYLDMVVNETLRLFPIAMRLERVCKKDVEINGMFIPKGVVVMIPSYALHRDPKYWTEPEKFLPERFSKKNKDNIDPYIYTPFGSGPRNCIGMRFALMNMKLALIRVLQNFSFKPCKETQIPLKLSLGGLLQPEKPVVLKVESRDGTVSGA
# human CYP2C9, CYP2C9 (gene 1559), sequence (P11712 whole entry, looked up): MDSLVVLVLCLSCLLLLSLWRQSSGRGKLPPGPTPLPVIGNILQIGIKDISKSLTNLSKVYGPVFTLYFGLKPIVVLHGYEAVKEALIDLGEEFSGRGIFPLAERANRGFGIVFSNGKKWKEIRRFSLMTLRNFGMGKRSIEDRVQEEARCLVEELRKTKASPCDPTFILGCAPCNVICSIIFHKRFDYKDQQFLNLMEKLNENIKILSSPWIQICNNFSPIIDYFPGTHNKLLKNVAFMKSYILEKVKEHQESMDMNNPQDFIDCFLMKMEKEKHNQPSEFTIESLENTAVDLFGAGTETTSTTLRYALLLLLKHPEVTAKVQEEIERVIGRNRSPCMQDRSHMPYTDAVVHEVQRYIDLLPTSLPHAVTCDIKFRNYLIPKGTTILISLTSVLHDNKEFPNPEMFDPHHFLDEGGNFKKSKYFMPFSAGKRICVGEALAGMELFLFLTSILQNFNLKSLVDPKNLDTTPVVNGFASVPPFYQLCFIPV
# human CYP2B6, CYP2B6 (gene 1555), sequence (P20813 whole entry, looked up): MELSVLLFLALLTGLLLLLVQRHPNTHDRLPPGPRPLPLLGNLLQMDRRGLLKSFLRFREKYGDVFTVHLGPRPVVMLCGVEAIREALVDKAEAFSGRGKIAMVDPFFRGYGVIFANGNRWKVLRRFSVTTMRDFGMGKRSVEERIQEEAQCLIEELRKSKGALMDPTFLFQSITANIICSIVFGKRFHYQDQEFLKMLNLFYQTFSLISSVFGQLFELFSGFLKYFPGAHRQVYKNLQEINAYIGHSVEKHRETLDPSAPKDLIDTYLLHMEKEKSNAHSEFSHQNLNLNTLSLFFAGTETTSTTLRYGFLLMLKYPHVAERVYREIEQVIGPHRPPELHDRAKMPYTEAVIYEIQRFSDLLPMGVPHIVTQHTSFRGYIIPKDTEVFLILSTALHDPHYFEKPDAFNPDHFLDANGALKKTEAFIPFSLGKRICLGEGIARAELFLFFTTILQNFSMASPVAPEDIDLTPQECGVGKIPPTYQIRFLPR
# human CYP1A2, CYP1A2 (gene 1544), sequence (P05177 whole entry, looked up): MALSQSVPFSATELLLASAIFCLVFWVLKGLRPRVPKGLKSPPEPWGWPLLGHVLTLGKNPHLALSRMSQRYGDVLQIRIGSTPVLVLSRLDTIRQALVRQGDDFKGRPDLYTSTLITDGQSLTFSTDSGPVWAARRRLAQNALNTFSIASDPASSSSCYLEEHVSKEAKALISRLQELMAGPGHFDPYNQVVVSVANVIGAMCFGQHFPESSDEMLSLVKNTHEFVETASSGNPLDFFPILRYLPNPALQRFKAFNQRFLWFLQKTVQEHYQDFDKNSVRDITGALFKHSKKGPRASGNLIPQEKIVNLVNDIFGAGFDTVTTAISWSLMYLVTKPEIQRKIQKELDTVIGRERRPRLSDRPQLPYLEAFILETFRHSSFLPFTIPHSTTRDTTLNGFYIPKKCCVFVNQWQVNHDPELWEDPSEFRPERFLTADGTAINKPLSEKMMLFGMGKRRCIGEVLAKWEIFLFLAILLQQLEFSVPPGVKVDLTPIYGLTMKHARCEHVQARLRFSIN
# human CYP2A6, CYP2A6 (gene 1548), sequence (P11509 whole entry, looked up): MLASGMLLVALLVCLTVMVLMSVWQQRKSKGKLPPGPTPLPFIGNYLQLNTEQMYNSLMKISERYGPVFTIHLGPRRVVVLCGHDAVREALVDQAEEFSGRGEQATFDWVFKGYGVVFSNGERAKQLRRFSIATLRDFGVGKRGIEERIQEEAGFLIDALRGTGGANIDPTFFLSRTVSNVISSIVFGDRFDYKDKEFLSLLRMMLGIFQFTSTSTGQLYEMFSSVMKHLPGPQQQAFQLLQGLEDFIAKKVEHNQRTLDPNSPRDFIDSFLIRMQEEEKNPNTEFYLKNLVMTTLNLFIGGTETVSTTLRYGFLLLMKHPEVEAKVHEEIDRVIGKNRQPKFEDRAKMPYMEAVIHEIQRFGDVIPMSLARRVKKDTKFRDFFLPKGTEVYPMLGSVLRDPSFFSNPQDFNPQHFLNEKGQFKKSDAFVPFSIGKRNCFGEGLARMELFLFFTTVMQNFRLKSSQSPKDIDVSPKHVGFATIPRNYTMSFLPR
# human CYP19A1, CYP19A1 (gene 1588), sequence (P11511 whole entry, looked up): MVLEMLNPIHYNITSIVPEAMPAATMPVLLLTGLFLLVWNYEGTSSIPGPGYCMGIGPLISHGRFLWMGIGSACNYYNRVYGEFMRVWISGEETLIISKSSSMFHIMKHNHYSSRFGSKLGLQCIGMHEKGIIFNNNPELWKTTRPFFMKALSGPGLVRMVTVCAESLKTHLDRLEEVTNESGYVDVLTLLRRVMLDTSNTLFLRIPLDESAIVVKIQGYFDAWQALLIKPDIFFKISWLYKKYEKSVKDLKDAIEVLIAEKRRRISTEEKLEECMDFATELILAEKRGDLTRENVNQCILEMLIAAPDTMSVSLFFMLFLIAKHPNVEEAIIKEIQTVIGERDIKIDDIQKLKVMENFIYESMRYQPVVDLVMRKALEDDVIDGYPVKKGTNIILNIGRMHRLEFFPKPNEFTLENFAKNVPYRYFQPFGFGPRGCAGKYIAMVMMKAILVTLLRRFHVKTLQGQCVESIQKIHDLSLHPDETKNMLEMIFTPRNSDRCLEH
# rat CYP2A1, Cyp2a1 (gene 24894), sequence (P11711 whole entry, looked up): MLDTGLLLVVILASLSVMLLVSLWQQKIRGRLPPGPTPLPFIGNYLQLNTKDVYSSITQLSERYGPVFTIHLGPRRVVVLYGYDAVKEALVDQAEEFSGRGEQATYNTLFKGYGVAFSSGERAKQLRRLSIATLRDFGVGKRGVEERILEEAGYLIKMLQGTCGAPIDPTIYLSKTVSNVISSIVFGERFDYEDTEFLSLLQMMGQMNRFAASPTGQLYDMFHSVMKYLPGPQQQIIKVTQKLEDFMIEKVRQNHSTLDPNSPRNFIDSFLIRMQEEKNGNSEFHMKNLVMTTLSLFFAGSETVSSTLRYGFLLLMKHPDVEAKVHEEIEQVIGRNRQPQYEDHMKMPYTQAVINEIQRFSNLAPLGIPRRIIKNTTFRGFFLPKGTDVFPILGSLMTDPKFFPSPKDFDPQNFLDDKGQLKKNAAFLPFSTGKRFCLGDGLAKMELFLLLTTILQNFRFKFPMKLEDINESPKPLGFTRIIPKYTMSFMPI
compound,measurement,setting,value
CO/N=C(/C(=O)OC)c1ccccc1COc1ccccc1C,AC50,[1],9.98 µM (active)
same,AC50,[2],6.5 µM (active)
same,AC50,[3],2.85 µM (active)
same,AC50,[4],4.24 µM (active)
c1ccc2c(c1)Nc1ccccc1S2,outcome,[5],inactive
same,outcome,[6],inactive
same,outcome,[7],inactive
same,AC50,[8],2.19 µM (active)
same,outcome,[9],inactive
same,AC50,[10],20 µM (active)
same,outcome,[11],inactive
same,AC50,[1],1.45 µM (active)
same,AC50,[2],6.5 µM (active)
same,AC50,[3],6.45 µM (active)
ClC1=C(Cl)C2(Cl)C3C(Cl)C(Cl)CC3C1(Cl)C2(Cl)Cl (stereo not drawn),AC50,[5],33.6 µM (active)
same,AC50,[6],32.3 µM (active)
same,AC50,[7],34.4 µM (active)
same,AC50,[8],13.8 µM (active)
same,AC50,[9],34.7 µM (active)
same,AC50,[10],7.61 µM (active)
same,AC50,[11],31.1 µM (active)
same,AC50,[12],5.2 µM (active)
same,AC50,[3],6.11 µM (active)
CSC(C)(C)C=NO,outcome,[5],inactive
same,outcome,[6],inactive
same,outcome,[7],inactive
same,outcome,[8],inactive
same,outcome,[9],inactive
same,outcome,[10],inactive
same,outcome,[11],inactive
same,outcome,[13],inactive
same,outcome,[12],inactive
same,outcome,[2],inactive
same,outcome,[14],inactive
same,outcome,[3],inactive
CCC(C)(C)c1ccc(O)cc1,outcome,[5],inactive
same,outcome,[6],inactive
same,outcome,[7],inactive
same,outcome,[8],inactive
same,outcome,[9],inactive
same,outcome,[10],inactive
same,outcome,[11],inactive
same,outcome,[15],inactive
same,AC50,[12],10 µM (active)
O=P(Oc1ccccc1)(Oc1ccccc1)Oc1ccccc1,AC50,[5],29 µM (active)
same,AC50,[6],33.7 µM (active)
same,AC50,[7],31.3 µM (active)
same,outcome,[8],inactive
same,AC50,[9],30.2 µM (active)
same,AC50,[10],32.2 µM (active)
same,AC50,[11],29.3 µM (active)
same,AC50,[1],5.67 µM (active)
same,AC50,[3],0.872 µM (active)
CC1(C)CN=C(NN=C(/C=C/c2ccc(C(F)(F)F)cc2)/C=C/c2ccc(C(F)(F)F)cc2)NC1,outcome,[13],inactive
same,AC50,[1],12.9 µM (active)
same,AC50,[16],5.19 µM (active)
same,outcome,[14],inactive
O=P(OCC(Br)CBr)(OCC(Br)CBr)OCC(Br)CBr (stereo not drawn),outcome,[5],inactive
same,outcome,[6],inactive
same,outcome,[7],inactive
same,outcome,[8],inactive
same,outcome,[9],inactive
same,outcome,[10],inactive
same,outcome,[11],inactive
same,AC50,[3],4.35 µM (active)
same,outcome,[17],inactive
CCOC(=O)c1ccccc1C(=O)OCC,outcome,[5],inactive
same,outcome,[6],inactive
same,outcome,[7],inactive
same,outcome,[8],inactive
same,outcome,[9],inactive
same,outcome,[10],inactive
same,outcome,[11],inactive
same,outcome,[14],inactive
O=S(=O)(c1ccc(O)cc1)c1ccc(O)cc1,AC50,[18],8.81 µM (active)
CCOP(=S)(OCC)SCSCC,outcome,[5],inactive
same,outcome,[6],inactive
same,outcome,[7],inactive
same,outcome,[8],inactive
same,outcome,[9],inactive
same,outcome,[10],inactive
same,outcome,[11],inactive
same,AC50,[13],4.19 µM (active)
same,AC50,[3],9.32 µM (active)
Nc1ccc2ccccc2c1,outcome,[5],inactive
same,AC50,[6],4.16 µM (active)
same,outcome,[7],inactive
same,outcome,[8],inactive
same,outcome,[9],inactive
same,outcome,[10],inactive
same,outcome,[11],inactive
same,outcome,[15],inactive
same,AC50,[12],1.45 µM (active)
same,AC50,[1],7.68 µM (active)
same,AC50,[3],2.58 µM (active)
CCC1(c2ccccc2)C(=O)N=C(O)NC1=O (stereo not drawn),outcome,[5],inactive
same,outcome,[6],inactive
same,outcome,[7],inactive
same,outcome,[8],inactive
same,outcome,[9],inactive
same,outcome,[10],inactive
same,outcome,[11],inactive
same,outcome,[19],inactive
CC(Cc1ccc(OCC(=O)O)cc1)NCC(O)c1csc(C(F)(F)F)n1 (stereo not drawn),outcome,[5],inactive
same,outcome,[6],inactive
same,outcome,[7],inactive
same,outcome,[8],inactive
same,outcome,[9],inactive
same,outcome,[10],inactive
same,outcome,[11],inactive
same,outcome,[3],inactive
CCCCOCCOP(=O)(OCCOCCCC)OCCOCCCC,outcome,[5],inactive
same,outcome,[6],inactive
same,outcome,[7],inactive
same,outcome,[8],inactive
same,outcome,[9],inactive
same,outcome,[10],inactive
same,outcome,[11],inactive
same,outcome,[3],inactive
C=CC(=O)OCC(CC)(COC(=O)C=C)COC(=O)C=C,AC50,[5],2.6 µM (active)
same,AC50,[6],1.36 µM (active)
same,AC50,[7],3.36 µM (active)
same,AC50,[8],2.93 µM (active)
same,AC50,[9],1.7 µM (active)
same,AC50,[10],0.587 µM (active)
same,AC50,[11],3.38 µM (active)
same,AC50,[3],2.4 µM (active)
Cc1ccc(O)cc1C,outcome,[5],inactive
same,outcome,[6],inactive
same,outcome,[7],inactive
same,outcome,[9],inactive
same,outcome,[10],inactive
same,outcome,[11],inactive
